# TDP1 block = qHTS Assay for Inhibitors of Tyrosyl-DNA Phosphodiesterase (TDP1); actives 0.28% (n = 350,000); AID 485290, 2010; Tyrosyl-DNA phosphodiesterase 1 (Homo sapiens), Q9NUW8; recombinant TDP1, AlphaScreen DNA substrate cleavage; Potency, µM (doses to about 130 µM), most hits filed as inhibitors; further: nearly all actives have a fitted effect of over 40% in size
# Target sequence (Q9NUW8 whole entry, looked up): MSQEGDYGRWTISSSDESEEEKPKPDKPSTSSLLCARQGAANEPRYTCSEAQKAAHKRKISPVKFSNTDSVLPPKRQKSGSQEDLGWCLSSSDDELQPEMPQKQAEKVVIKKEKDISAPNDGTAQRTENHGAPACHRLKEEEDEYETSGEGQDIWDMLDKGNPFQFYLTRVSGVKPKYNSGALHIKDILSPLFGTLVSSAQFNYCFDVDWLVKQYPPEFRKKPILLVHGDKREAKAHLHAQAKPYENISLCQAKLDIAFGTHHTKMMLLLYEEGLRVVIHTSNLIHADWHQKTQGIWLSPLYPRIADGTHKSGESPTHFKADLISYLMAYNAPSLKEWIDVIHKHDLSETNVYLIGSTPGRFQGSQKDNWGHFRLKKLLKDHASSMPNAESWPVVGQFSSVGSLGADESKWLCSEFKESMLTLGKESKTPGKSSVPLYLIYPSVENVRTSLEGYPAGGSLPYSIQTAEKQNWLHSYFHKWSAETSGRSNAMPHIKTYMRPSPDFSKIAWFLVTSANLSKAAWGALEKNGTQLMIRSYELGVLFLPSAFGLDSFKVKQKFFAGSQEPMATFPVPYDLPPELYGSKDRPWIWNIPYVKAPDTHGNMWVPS
#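 Recombinant human Tdp1 (E. coli-expressed, 1 nM final) preincubated with compounds 15 min at room temperature, then 5'-biotin/3'-phosphotyrosine-FITC DNA substrate (15 nM final) added for 5 min. AlphaScreen beads (10 ug/ml final) added 10 min; cleavage lowers signal.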
# TGFb SMAD3 inh = qHTS for Inhibitors of TGF-b; HepG2 CAGA-GFP TGF-b/SMAD3 reporter, GFP fluorescence, 18 h; TGF-beta stimulated, 500 pg/mL final; Potency, µM (doses to about 46.1 µM), usual class: inhibitors; actives 1.2% (n = 410,000); AID 588855, 2011; further: nearly all actives have a fitted effect of over 65% in size
#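 HEPG2 CAGA-GFP reporter cells (1000/well, DMEM with 1% FBS) received compounds, then recombinant TGF-beta at 500 pg/mL final for 18 hours at 37 degrees C. Per-cell GFP summed per well was normalised to unstimulated and stimulated DMSO controls before curve fitting.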
# DT40 TDP1 CPT = qHTS for Inhibitors of human tyrosyl-DNA phosphodiesterase 1 (TDP1): qHTS in cells in presence of CPT | actives 12% (n = 420,000) | chicken DT40 Tdp1-/-;hTDP1 cells + 20 nM CPT, ATP luminescence, 48 h | Potency, µM (titrated, usually from 46.2 µM), hits mostly inhibitors; further: nearly all actives have a fitted effect of over 55% in size
#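 Chicken DT40 Tdp1-/- cells stably complemented with human TDP1 were seeded at 400 cells/well in medium containing 20 nM camptothecin, exposed to pin-transferred compounds, and grown at 37 °C for at least 48 hr. Viability was read as ATP luminescence.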
# HepG2 viability = qHTS for Inhibitors of TGF-b: Cytotox Counterscreen; HepG2 CAGA-GFP viability, ATP luminescence, 18 h; actives 0.76% (n = 410,000); Potency, µM (doses to about 46.1 µM), actives largely listed as cytotoxic; AID 588856, 2011
#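 HepG2 CAGA-GFP cells (1000/well, DMEM with 1% FBS) received compound, then TGF-beta at 500 pg/mL final, and were incubated 18 hours at 37 degrees C. Viability was read by CellTiter-Glo luminescence. Media-only wells were set as complete cell-killing and DMSO as no toxicity.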
# IL1B secr inh = qHTS for Inhibitors of Inflammasome Signaling: IL-1-beta AlphaLISA Primary Screen; THP-1 LPS/ATP IL-1B secretion, AlphaLISA, 16 h; stronger effect = lower value; activity change, % at 57.5 µM; actives 4.7% (n = 360,000); AID 743279, 2014; in the data active means activity change below about -50%; inconclusive means mostly about -30% to -49%
#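 THP-1 cells pretreated 1 hr with compounds (up to 57.5 uM final), then stimulated with LPS (250 ng/mL final) plus ATP (1.25 mM final); secreted IL-1B measured by AlphaLISA after 16 hr, decreased signal indicating inhibition.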
# DT40 TDP1 no CPT = qHTS for Inhibitors of human tyrosyl-DNA phosphodiesterase 1 (TDP1): qHTS in cells in absence of CPT; AID 686978, 2013; Potency, µM (titrated, usually from 46.2 µM), usual class: inhibitors; DT40 Tdp1-/- hTDP1 cells, no CPT, ATP luminescence, 48 h; actives 15% (n = 420,000); further: nearly all actives have a fitted effect of over 55% in size
#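 A cellular qHTS used chicken DT40 cells lacking endogenous Tdp1 but carrying stably transfected human TDP1. Compounds were applied without camptothecin, and cell growth kinetics were judged by ATP-dependent luminescence after ≥48 hr.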
# Hits are given with their value; 0 = inactive; ? = inconclusive; - = not tested or not shown; ! = a repeat was not active; [ ] = dose if it differs, or a comment. Rows were chosen to be rich in hits. Some 19% of all compounds tested hit in one or more screens of this group. Unless noted, the call rests on the fitted dose curve; in most records, active means well fitted curve in the direction sought with a large enough effect; inconclusive means small, poorly fitted or top-dose-only effect, or another doubt; inactive means no such curve, though single readings can be large; an effect the other way counts as inactive or inconclusive.
SMILES,TDP1 block,TGFb SMAD3 inh,DT40 TDP1 CPT,HepG2 viability,IL1B secr inh,DT40 TDP1 no CPT
CN(C)c1nc2cc3c(cc2cc1CN(CC1CCCO1)C(=O)c1cccc(F)c1)OCO3 (stereo not given),-,-,0[9.04 µM],-,-,0
C#CCNC(=O)C[C@@H]1C[C@@]2(C(=O)OCC)CCC=C2N(Cc2cccc3ccccc23)C1=O,-,-,?,-,0,16µM
O=C(NC12CC3CC(CC(C3)C1)C2)N1CCC(O)(c2ccc3c(c2)OCO3)CC1,0,0,7.3µM,0,0,15µM
CCc1nc2c(OCc3cc(Cl)cc(Cl)c3)cccn2c1N(C=O)Cc1ccccc1,-,?,26µM,0,?,?
CN1OC[C@@H]2CN(C(=S)NCCc3ccccc3)[C@H](c3ccc(N4CCCCC4)cc3)C[C@@H]21,-,?,16µM,0,0,?
CNc1ccnc(-c2ccccc2C(F)(F)F)n1,0,-,0,-,-,0
COc1cccc(N2C(=O)Nc3ccc(Br)cc3C2(O)C(=O)NCCCOC(C)C)c1 (stereo not given),-,0,0,0,0,0
COc1ccc(C(=O)NCCCC2CCCC2)cc1OC1CCN(C(C)C)CC1,-,0,16.4µM,0,0,16.4µM
COc1ccc(C(=O)N(Cc2cc(OC)c(OC)c(OC)c2)C2CCS(=O)(=O)C2)cc1Cl (stereo not given),0,0,0,0,-,0
CCOC(=O)c1csc(N/N=C2\CCc3ccccc32)n1,-,0,?,0,-93,?
COc1ccc(S(=O)(=O)NCCc2cn3ccsc3n2)cc1,0,0,0,0,-,0
C/C(=N\NC(=S)NC(C)C)c1ccco1,0,0,?,0,0,?
C[C@H]1[C@H]2CC[C@H]3C4CC=C5C[C@@H](N(C)C)CC[C@]5(C)C4CC[C@]23CN1C (stereo not given in full),0,-,?,-,-,?
CCOC(=O)C1CCCN(CC(=O)Nc2c(C(=O)OC)[nH]c3ccc(Br)cc23)C1 (stereo not given),0,?,16.4µM,0,0,20.6µM
CCOc1ccc(NC(=S)/C(=C(\[O-])c2ccc(C)c([N+](=O)[O-])c2)[n+]2ccccc2)cc1,0,0,?,0,0,15µM
CCN(CC)C(=O)Oc1ccc2c(=O)c(-c3ccc(OC)cc3)coc2c1,0,0,?,0,-60,23µM
NC(=O)c1ccccc1NC(=O)CC12CC3CC(CC(C3)C1)C2,-,?,21µM,0,0,?
O=C(c1cccc(Cl)c1Cl)N(Cc1ccco1)Cc1cccs1,0,?,?,0,-,11µM
O=C(Nc1ccccc1)C1=C(O)CC(c2ccoc2)CC1=Nc1ccccc1 (stereo not given),0,0,?,0,0,?
COCCn1c(=S)[nH]c2cc(C(=O)N3CCN(c4cccc(Cl)c4)CC3)ccc2c1=O,0,0,20.6µM,0,0,4.11µM
CCCn1c(SCC(=O)Nc2ccc(Cl)cc2F)nc(O)cc1=O,0,0,0,0,0,0
CO[C@@H]1COC(=O)C/C=C\[C@H](C)[C@H](OC)COC(=O)[C@H]2CCCN2C(=O)C/C=C\[C@H]1C,0[21 µM],-,-,-,-,-
CCOc1ccc(C(=O)c2oc3ccccc3c2NC(=O)c2cc(-c3ccc(C)cc3)on2)cc1,0,0,0,0,-,0
Cc1cc(C)cc(OC(C)C(=O)Nc2c(C(=O)c3ccccc3)oc3ccccc23)c1 (stereo not given),0,0,0,0,-,0
COc1cc(C(=S)N2CCOCC2)ccc1OS(=O)(=O)c1ccc(NC(C)=O)cc1,0,?,18µM,0,0,9.2µM
SMILES,TDP1 block,TGFb SMAD3 inh,DT40 TDP1 CPT,HepG2 viability,IL1B secr inh,DT40 TDP1 no CPT
O=C(N/N=C/C=C/c1ccccc1[N+](=O)[O-])c1cc(-c2cccnc2)nc2ccccc12,0,0,?,0,0,21µM
Cc1nc(Nc2cccc(Cl)c2)c2oc3ccccc3c2n1,-,?,16.4µM,0,-72.0,20.6µM
CCOC(=O)COc1cccc2c(=O)n(CC(N)=O)ccc12,-,0,0,0,-58,0
Cc1ccc2cc3cc(C(=O)NCCCN4CCCC4)oc3nc2c1,0,0,0,0,-50.8,0
CCC(C)[C@H]1CNCCN1CCc1cc(C(F)(F)F)cc(C(F)(F)F)c1 (stereo not given in full),0,?,?,0,-66,18µM
COc1cccc(-c2nc(SCc3cc(=O)c4cc(Cl)ccc4[nH]3)n[nH]2)c1,0,0,0,0,-,0
Cc1cc(=O)c2c(o1)C(=O)c1occc1C2=O,-,?,18µM,0,0,15µM
CCN(CC)S(=O)(=O)c1ccc2c(c1)N(CC(=O)NCCc1ccccc1)C(=O)CO2,0,-,0,0,-,0
CC1(C)CC(=O)c2cc(-c3nc(-c4ccccc4)cs3)c(=O)[nH]c2C1,0,0,9.2µM,0,-,13µM
CC(=O)c1c(C(C)=O)c(C)n(-c2nc(-c3cccs3)c(C)s2)c1C,0,0,?,0,0,?
CCn1c2ccccc2c2cc(NC(=O)c3cccc(OC)c3)ccc21,0,0,8.9µM,0,?,7.9µM
O=C(Nc1ccc2c(c1)CCC2)c1cnn2c1NC(c1ccco1)CC2C(F)(F)F (stereo not given),0,0,11.6µM,0,0,0
CCOC(=O)c1cnc2cc(Cl)c(OC)cc2c1Nc1ccc(Br)cc1C,0,0,0,0,-,0
COc1ccccc1C(=O)NCCC(=O)Nc1nc2ccccc2[nH]1,0[0.505 µM],0,0,0,?,?
C=CCc1cc(Cl)ccc1OCCCNC(C)CC (stereo not given),0,0,16.4µM,0,0,14.6µM
CCOC(=O)c1c(NC(=O)C2c3ccccc3Oc3ccccc32)sc(C(N)=O)c1C,0,0,?,0,0,?
CC(=O)N1CCN(c2ccc(Oc3ccc([N+](=O)[O-])c(C(F)(F)F)c3)cc2)CC1,0,0,12µM,0,-83,2.9µM
